Experimental findings from the supplement of paper PMC11865577 are described below.

The test system of the test is SARS-CoV-2 low-rank motif (SARS-low). The experiment in a line: normalised indicator fluorescence (fraction of RNA + indicator signal without compound); higher = less displacement of indicator (weaker competition). The following applies: compound concentration: 5 uM, 30 min. In short, it runs like this: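 Compounds, each at about 5 uM final from 0.25 μL of 1 mM DMSO stock, were tested in 96-well plates for displacement of TO-PRO-1 or TO-PRO-3 from RNA in 20 mM phosphate pH 7.0, 20 mM NaCl, 80 mM KCl. Fluorescence was recorded after 30 min on an Infinite 200 PRO (excitation 485 or 620 nm). Reported values are averages of two independent experiments, calculated as indicator fluorescence minus the buffer-plus-indicator blank, divided by the RNA-plus-indicator signal without compound.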

Where [1] appears, read: indicator: TO-PRO-1 0.1 uM, RNA concentration: 0.1 uM.
The mark [2] stands for this setting: indicator: TO-PRO-3 0.5 uM, RNA concentration: 0.5 uM.

Structures can show the parent of a compound that is named as a salt.

In the case of `CN1CCN(c2ccc(C(=O)Nc3n[nH]c4ccc(Cc5cc(F)cc(F)c5)cc34)c(NC3CCOCC3)c2)CC1` [Entrectinib], the normalised indicator fluorescence under setting [1] is 1.16 and the normalised indicator fluorescence under setting [2] turned out to be 1.39.

Take `O=C(O)/C=C/c1ccc(Cn2ccnc2)cc1` [Ozagrel]: the normalised indicator fluorescence under setting [1] was found to be 1.09 and the normalised indicator fluorescence under setting [2] turned out to be 1.21.

As for `COc1nc(-c2ccc3c(c2)OCO3)n(-c2ccc(NC(=O)CSc3ccccc3)cc2)n1` [SecinH3], the normalised indicator fluorescence reads like this: under setting [1], 1.55; under setting [2], 0.816.

Consider `COC1=C2C[C@@H](C)C[C@H](OC)[C@H](O)[C@@H](C)/C=C(\C)[C@H](OC(N)=O)[C@@H](OC)/C=C\C=C(/C)C(=O)NC(=CC1=O)C2=O` [Geldanamycin], for which the normalised indicator fluorescence is 1.15 under setting [1] and 1.36 under setting [2].

As for `O=C1O[C@H]([C@@H](O)CO)C(O)=C1O` [L(+)-Ascorbic acid], the normalised indicator fluorescence under setting [1] stood at 1.18 and the normalised indicator fluorescence under setting [2] was 1.24.

Turning to `COC(=O)c1ccc([C@H]2c3[nH]c4ccccc4c3C[C@H](C(=O)OC)N2C(=O)CCl)cc1`, the normalised indicator fluorescence stood at 1 under setting [1] and 1.16 under setting [2].

Take `Oc1cc(O)c2c(c1)O[C@H](c1ccc(O)c(O)c1)[C@@H](O)C2` [(+)-Catechin Hydrate]: the normalised indicator fluorescence reads like this: under setting [1], 0.966; under setting [2], 1.16.

Consider `COc1ccc(-c2nc(-c3cc(C(F)(F)F)cc(C(F)(F)F)c3)n(Cc3ccc(C(N)=O)cc3)c2-c2ccc(OC)cc2)cc1` [Apoptozole], for which the normalised indicator fluorescence was determined as 1.12 under setting [1] and 1.14 under setting [2].

Take `Oc1ccc(OCc2ccccc2)cc1` [Monobenzone]: the normalised indicator fluorescence is, setting by setting: under setting [1], 1.17; under setting [2], 1.21.

Consider `O=C(/C=C/C=C/c1ccc2c(c1)OCO2)N1CCCCC1` [Piperine], for which the normalised indicator fluorescence runs as follows: under setting [1], 1.02; under setting [2], 1.15.

With `Cc1c(C)c2c(c(C)c1O)CCC(C)(C(=O)O)O2` (stereo unspecified) [Trolox], the normalised indicator fluorescence under setting [1] was 1.24 and the normalised indicator fluorescence under setting [2] was determined as 1.07.

For `CCNC(=O)c1[nH]nc(-c2cc(Cl)c(O)cc2O)c1-c1ccc(OC)cc1`, the normalised indicator fluorescence is, setting by setting: under setting [1], 1.25; under setting [2], 1.22.

As for `Cc1cccc(CC(=O)N2CCc3c2ccc(-c2cn(C)c4ncnc(N)c24)c3F)n1`, the normalised indicator fluorescence reads like this: under setting [1], 1.06; under setting [2], 1.05.

Turning to `Nc1ncnc2c1ncn2[C@@H]1O[C@H](CO)[C@@H](O)[C@@H]1O` [Vidarabine], the normalised indicator fluorescence reads like this: under setting [1], 1.11; under setting [2], 1.17.

For `COc1nccnc1NS(=O)(=O)c1ccc(NC(=O)/C=C/c2ccc([N+](=O)[O-])s2)cc1` [Necrosulfonamide], the normalised indicator fluorescence by setting is: under setting [1], 1.16; under setting [2], 0.996.

On to `C[C@H]1[C@H](C)CC[C@]2(C(=O)O[C@@H]3O[C@H](CO[C@@H]4O[C@H](CO)[C@@H](O[C@@H]5O[C@H](C)[C@H](O)[C@@H](O)[C@H]5O)[C@H](O)[C@H]4O)[C@@H](O)[C@H](O)[C@H]3O)CC[C@]3(C)C(=CC[C@@H]4[C@@]5(C)C[C@@H](O)[C@H](O)[C@@](C)(CO)[C@@H]5CC[C@]43C)[C@H]12` [Asiaticoside], for which the normalised indicator fluorescence is 1.05 under setting [1] and 1.3 under setting [2].

`Oc1ccc(OC2CCCCO2)cc1` (stereo unspecified) [Deoxyarbutin]: the normalised indicator fluorescence runs as follows: under setting [1], 1.17; under setting [2], 0.988.

As for `C1CCN2C[C@@H]3C[C@@H](CN4CCCC[C@@H]34)[C@H]2C1` [(-)-Sparteine sulfate pentahydrate], the normalised indicator fluorescence worked out at 1.05 under setting [1] and 0.993 under setting [2].

As to `COc1ccc(C(=C2C(=O)Nc3ccccc32)c2ccc(OC)cc2)cc1`, the normalised indicator fluorescence reads like this: under setting [1], 1.38; under setting [2], 1.17.

For `O=c1ncn2nc(Sc3ccc(F)cc3F)ccc2c1-c1c(Cl)cccc1Cl` [Neflamapimod], the normalised indicator fluorescence runs as follows: under setting [1], 1.2; under setting [2], 1.17.

Take `O=CN1CC/C(=C/c2ccc3c(c2)OCO3)C1=O`: the normalised indicator fluorescence was determined as 1.02 under setting [1] and 1.08 under setting [2].

In the case of `CCc1cc(C(N)=S)ccn1` [Ethinamide], the normalised indicator fluorescence under setting [1] amounted to 1.15 and the normalised indicator fluorescence under setting [2] was 1.12.

For the compound `CC(=O)O[C@H]1C[C@@]2(C)[C@@H](C[C@@H](O)[C@H]3[C@@]4(C)CC[C@@H](O)[C@@H](C)[C@@H]4CC[C@@]32C)/C1=C(\CCC=C(C)C)C(=O)O` [Fusidine], the normalised indicator fluorescence is, setting by setting: under setting [1], 1.26; under setting [2], 1.12.

Take `C/C1=C/CC[C@H](C)C(=O)C[C@@H](C(C)C)C(=O)C1` [Curdione]: the normalised indicator fluorescence is, setting by setting: under setting [1], 1.15; under setting [2], 1.1.

In the case of `O=C(Nc1ccc2[nH]nc(-c3ccncc3)c2c1)[C@@H]1CCN(CC(=O)N2CCN(c3ccc(-c4ncccn4)cc3)CC2)C1`, the normalised indicator fluorescence by setting is: under setting [1], 1.11; under setting [2], 1.26.

As to `O=C(Nc1nc2ccc(NC(=O)C34CC5CC(CC(C5)C3)C4)cc2s1)c1ccccc1`, the normalised indicator fluorescence by setting is: under setting [1], 1.49; under setting [2], 1.12.

Consider `CNc1ccc([N+](=O)[O-])c(Nc2ccc3[nH]ncc3c2)n1`, for which the normalised indicator fluorescence under setting [1] stood at 1.01 and the normalised indicator fluorescence under setting [2] came out at 1.14.

With `O=C(O)C(O)Cc1ccc(O)c(O)c1` (stereo unspecified) [Sodium Danshensu], the normalised indicator fluorescence came to 0.934 under setting [1] and 0.931 under setting [2].

With `CC(=O)O[C@H]1C[C@@]2(C)[C@@H](C[C@@H](O)[C@H]3[C@@]4(C)CC[C@@H](O)[C@@H](C)[C@@H]4CC[C@@]32C)/C1=C(\CCC=C(C)C)C(=O)O` [Sodium fusidate], the normalised indicator fluorescence by setting is: under setting [1], 1.11; under setting [2], 1.04.

With `O=c1ccc2ccc(O)c(O)c2o1` [Daphnetin], the normalised indicator fluorescence worked out at 1.04 under setting [1] and 0.935 under setting [2].

On to `C[C@H](CCC(=O)NCCS(=O)(=O)O)[C@H]1CC[C@H]2[C@@H]3[C@@H](O)C[C@@H]4C[C@H](O)CC[C@]4(C)[C@H]3CC[C@]12C` [Tauroursodeoxycholic Acid], for which the normalised indicator fluorescence under setting [1] was 1.21 and the normalised indicator fluorescence under setting [2] stood at 1.52.

With `CCNC(=O)c1noc(-c2cc(C(C)C)c(O)cc2O)c1-c1ccc(CN2CCOCC2)cc1` [Luminespib], the normalised indicator fluorescence stood at 1.01 under setting [1] and 1.09 under setting [2].

For the compound `Cc1cc(C(C)(C)C)c(O)c(C(C)(C)C)c1`, the normalised indicator fluorescence runs as follows: under setting [1], 1.26; under setting [2], 1.23.

On to `C[C@H]1Oc2cc(cnc2N)-c2c(nn(C)c2C#N)CN(C)C(=O)c2ccc(F)cc21` [Lorlatinib], for which the normalised indicator fluorescence reads like this: under setting [1], 1.13; under setting [2], 1.23.

Take `CC(=O)CCCCn1c(=O)c2c(ncn2C)n(C)c1=O` [Pentoxifylline]: the normalised indicator fluorescence stood at 1.23 under setting [1] and 1.05 under setting [2].

With `CCc1oc2ccccc2c1C(=O)c1cc(Br)c(O)c(Br)c1` [Benzbromarone], the normalised indicator fluorescence is 1.02 under setting [1] and 1.4 under setting [2].

Consider `O=C1CCc2ccccc2C1` [Beta-Tetralone], for which the normalised indicator fluorescence was determined as 1.19 under setting [1] and 1.2 under setting [2].

`CNC(=O)c1ccc(C)c(-n2c(C)cc(OCc3ccc(F)cc3F)c(Br)c2=O)c1`: the normalised indicator fluorescence is, setting by setting: under setting [1], 1.01; under setting [2], 1.07.
